ELG1 DNA repair: blocks ELG1-dependent DNA repair in HEK293T cells. HEK293T ELG1-luciferase reporter, luminescence, 16 h; DNA damage induced by 5-fluorouridine. actives 2.3% (n = 330,000). Potency, µM (series often up to 46.1 µM), most hits filed as inhibitors; further: nearly all actives have a fitted effect of over 55% in size
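Cells (2,000 per well) received 5-fluorouridine plus test compound or DMSO and were incubated 16 hr at 37 °C, 5% CO2. Luciferase activity was read by luminescence 30 min after ONE-Glo addition; signal suppression marked inhibition of damage-induced ELG1 function.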
FLuc counter: inhibits or activates purified firefly luciferase, miR-21 counter-screen. purified FLuc, Km substrates, luminescence inhibition. P08659. actives 6.9% (n = 360,000). Potency, µM (doses to about 57.5 µM), actives largely listed as inhibitors; further: nearly all actives have a fitted effect of over 55% in size
Target sequence (P08659 whole entry, looked up): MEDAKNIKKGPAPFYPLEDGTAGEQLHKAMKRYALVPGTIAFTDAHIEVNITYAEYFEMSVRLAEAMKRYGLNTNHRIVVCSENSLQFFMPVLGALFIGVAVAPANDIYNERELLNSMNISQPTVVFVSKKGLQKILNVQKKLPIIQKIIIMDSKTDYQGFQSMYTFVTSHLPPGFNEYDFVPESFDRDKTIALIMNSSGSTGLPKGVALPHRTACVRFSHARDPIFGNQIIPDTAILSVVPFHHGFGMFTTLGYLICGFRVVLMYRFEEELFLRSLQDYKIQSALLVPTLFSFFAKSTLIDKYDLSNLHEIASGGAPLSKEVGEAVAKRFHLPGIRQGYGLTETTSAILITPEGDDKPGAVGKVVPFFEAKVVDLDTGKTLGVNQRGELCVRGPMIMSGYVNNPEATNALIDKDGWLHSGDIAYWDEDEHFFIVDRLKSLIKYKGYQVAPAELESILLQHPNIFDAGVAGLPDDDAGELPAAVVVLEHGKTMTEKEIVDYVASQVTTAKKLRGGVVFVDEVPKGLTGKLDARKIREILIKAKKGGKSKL
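Biochemical qHTS of compounds, final roughly 60 µM downward over six points, against 10 nM purified firefly luciferase using Km concentrations of substrates (10 uM D-luciferin, 10 uM ATP) in Tris acetate pH 7.5 buffer; luminescence output.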
NPC1 prom act: activates the NPC1 promoter; Potency, µM (doses to about 9.22 µM), usual class: activators; actives 2.4% (n = 320,000); Huh7 NPC1 promoter luciferase reporter, 24 h; further: nearly all actives have a fitted effect of over 60% in size
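Quantitative HTS used a cell-based reporter: Huh7 cells stably bearing the NPC1 promoter upstream of luciferase were treated with compounds for 24 h, and promoter activation was read as luminescence.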
Rab9 prom act: activates the Rab9 promoter; Huh7 Rab9 promoter-luciferase reporter, luminescence, 24 h; actives 2.8% (n = 320,000); Potency, µM (series often up to 9.22 µM), hits mostly activators; further: nearly all actives have a fitted effect of over 60% in size
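Promoter activation is measured as luciferase luminescence in Huh7 cells stably transfected with a Rab9 promoter–luciferase construct, following 24 h compound exposure at 37 °C and 10 min reagent incubation at ambient temperature.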
SMN2 splice enh: increases expression of the SMN2 splice variant | HEK293 SMN2-luciferase splicing reporter, luminescence, 30-36 h | Potency, µM (top dose mostly 46.1 µM), hits mostly activators | actives 2.8% (n = 210,000); further: nearly all actives have a fitted effect of over 55% in size
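qHTS luciferase splicing reporter: luminescence rises when SMN2 exon 7 is included in transfected HEK293 cells. Compound exposure lasted 30-36 h at 37C, with 4.5 mM final sodium butyrate as control, followed by a ONE-Glo read.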
ELG1 genotoxic: induces genotoxicity in HEK293T cells with luciferase-tagged ELG1. AID 504466. HEK293T ELG1-luciferase reporter, luminescence, 16 h. Potency, µM (highest dose often 46 µM), usual class: activators. actives 1.3% (n = 330,000); further: nearly all actives have a fitted effect of over 60% in size
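HEK293T cells expressing luciferase-tagged ELG1 were exposed to compound or DMSO vehicle for 16 hr at 37 °C and 5% CO2. Luciferase activity was then measured with ONE-Glo after 30 min at room temperature.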
A number is an active result; . = inactive; ? = inconclusive; / = no result given; [ ] = remark or other dose. A selection: hits, their analogues and other compounds. The true share with any hit is near 9.4%. The call rests on the fitted dose curve; in most records, active means well fitted curve in the direction sought with a large enough effect; inconclusive means small, poorly fitted or top-dose-only effect, or another doubt; inactive means no such curve, though single readings can be large; an effect the other way counts as inactive or inconclusive.

SMILES	ELG1 DNA repair	FLuc counter	NPC1 prom act	Rab9 prom act	SMN2 splice enh	ELG1 genotoxic
COc1ccc2nc(NC(=O)c3ccccc3-c3ccccc3C(=O)O)sc2c1	.	?	.	.	.	.
C/C(=C\C(=O)c1ccc(Cl)cc1)Nc1ccc(N2CCOCC2)cc1	.	.	.	.	.	.
Cc1nc2c(-c3ccccc3)cnn2c(N2CCOCC2)c1C	?	3µM	2.5µM	1.3µM	/	6.5µM
COc1ccccc1C(=O)NNC(=O)c1ccc(Br)cc1	?	13.5µM	.	.	/	.
Cc1nc2ccn(Cc3cccnc3)c(=O)c2cc1C(=O)N1CCN(c2ccc(F)cc2)CC1	/	.	/	/	/	/
COc1ccc(C2=NN(C(=O)c3cccs3)C(c3ccccc3O)C2)cc1 (configuration not stated)	?	.	.	.	.	.
COc1ccc(C2c3c(-c4ccccc4O)n[nH]c3C(=O)N2CCc2ccc(OC)c(OC)c2)cc1 (configuration not stated)	2.8µM	.	.	.	.	.
CC(=O)OC(C(=O)Nc1nccs1)c1ccccc1 (configuration not stated)	.	.	.	.	/	.
CCn1c(C(=O)N2CCCC(C(=O)NCCCOC)C2)cc2sccc21 (configuration not stated)	/	.	/	/	.	/
NS(=O)(=O)c1cccc(NC(=O)/C=C/c2cccs2)c1	?	7.6µM	?	?	?	.
Cn1c(/N=C/c2cccs2)nc2ccccc21	.	1.1µM	.	.	.	.
Cn1c(Cl)c(C(=O)Nc2ccccc2)c2ccccc21	.	15.1µM	?	.	.	.
Nc1ccccc1N=Cc1ccc(-c2cccc(Cl)c2)o1	?	3µM	2.8µM	3.2µM	/	.
O=C1NC(c2ccccc2Cl)=N/C1=C/c1ccco1	?	0.301µM	.	?	/	?

From PubChem
